Source: PubChem BioAssay (NCATS)
Several values for one entry are separate records, joined by “and”; a condition that tells them apart may be missing. Equal entries are not always repeated. Inconclusive results are not listed. Activity calls are given as the source filed them. Calls follow the shape of the dose curve; as a rule, active = well fitted inhibition curve with a large enough effect; inconclusive = small, poorly fitted or top-dose-only effect; inactive = flat fitted curve, though single readings scatter.

System: KB-3-1
Experiment: Cytotoxic Profiling of Annotated Libraries Using Quantitative High-Throughput Screening (AID 1296008); also: nearly all actives have a fitted effect of over 60% in size
Settings: Five cell lines viability, CellTiter-Glo ATP luminescence, 48-72 h; max response: active compounds read low
Procedure, shortened: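 Cytotoxicity was measured as CellTiter-Glo ATP luminescence, read after 10 min at room temperature. Compound treatment of the cells lasted 48 or 72 hr at 37 degrees Celsius in a qHTS format.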
% is scaled to controls: 0 for no effect and ±100 for the full control effect; potency is read from the fitted curve at half-maximal effect.

Q: C[C@H]1[C@@H](OC(=O)CCC(=O)O)O[C@@H]2O[C@@]3(C)CC[C@@H]4[C@H](C)CC[C@@H]1[C@@]24OO3 was tested. Which Potency did it give?
A: 18.7 µM (active)

Q: How did the Potency turn out when CC(=O)O[C@@]12CO[C@H]1C[C@H](O)[C@@]1(C)C(=O)[C@H](O)C3=C(C)[C@@H](OC(=O)C(O)[C@@H](NC(=O)OC(C)(C)C)c4ccccc4)C[C@@](O)([C@@H](OC(=O)c4ccccc4)[C@@H]21)C3(C)C (some centres undefined) was run?
A: 0.0526 µM (active)

Q: For c1cncc(CN2CCC(n3ncc4c(N5CCOCC5)nc(-c5ccc6[nH]ccc6c5)nc43)CC2)c1, which Potency is on record?
A: 10.3 µM (active)

Q: How did the max response turn out when Cn1cc(-c2ccc3ncc(Cc4ccc5ncccc5c4)n3n2)cn1 was run?
A: 8.56% (inactive) and 1.39% (inactive)

Q: Which Potency does the source give for COc1ccc(C[C@@H](C)[C@@H](C)Cc2ccc(OC)c(OC)c2)cc1OC here?
A: 2.96 µM (active)

Q: With COC1=C2C[C@@H](C)C[C@H](OC)[C@@H](O)[C@@H](C)C=C(C)[C@H](OC(N)=O)[C@@H](OC)C=CC=C(C)C(=O)NC(=CC1=O)C2=O as the molecule, how does the Potency read?
A: 2.09 µM (active)

Q: CN1CCc2c(c3ccccc3n2Cc2ccc(C(=O)NO)cc2)C1 was tested. Which Potency did it give?
A: 26.4 µM (active)

Q: CCc1nc(-c2cccc(C)c2)c(-c2ccnc(NC(=O)c3ccccc3)c2)s1 was tested. Which max response did it give?
A: -16.2% (inactive)

Q: How did the Potency turn out when CCN(CC)CCNC(=O)c1c(C)[nH]c(C=C2C(=O)Nc3ccc(F)cc32)c1C was run?
A: 2.15 µM (active)

Q: CCOc1cc2ncc(C#N)c(Nc3ccc(OCc4ccccn4)c(Cl)c3)c2cc1NC(=O)C=CCN(C)C was tested. Which max response did it give?
A: -18.5% (inactive)

Q: Which Potency does the source give for Nc1nc(=O)n([C@H]2C[C@H](O)[C@@H](CO)O2)cc1F here?
A: 11.8 µM (active)

Q: Nc1nc(N)c2nc(-c3cccc(O)c3)c(-c3cccc(O)c3)nc2n1 was tested. Which Potency did it give?
A: 10.5 µM (active)

Q: Which Potency does the source give for Cc1ccc([N+](=O)[O-])cc1S(=O)(=O)N(C)N=Cc1cnc2ccc(Br)cn12 here?
A: 0.0209 µM (active)

Q: C[C@@]12C(=O)OC(=O)[C@@]1(C)C1CCC2O1 was tested. Which Potency did it give?
A: 7.43 µM (active)

Q: For C[C@H](NCc1ccc(OCc2cccc(F)c2)cc1)C(N)=O, which Potency is on record?
A: 9.35 µM (active)

Q: O=C(Nc1cccc(Nc2ncc(Br)c(NCCc3cnc[nH]3)n2)c1)N1CCCC1 was tested. Which Potency did it give?
A: 1.32 µM (active)

Q: Cc1cnc(Nc2ccc(CN3CCOCC3)cc2)nc1Nc1cccc(S(=O)(=O)NC(C)(C)C)c1 was tested. Which Potency did it give?
A: 4.18 µM (active) and 1.46 µM (active)

Q: Which max response does the source give for CCN(CC)CCCCNc1ncc2c(n1)N(C)C(=O)N(c1c(Cl)c(OC)cc(OC)c1Cl)C2 here?
A: -30% (inactive)

Q: How did the outcome turn out when COc1cc2ncnc(Nc3cccc(Br)c3)c2cc1OC was run?
A: inactive

Q: CCNC(=O)Nc1ccc(-c2nc3c(c(N4CCOC[C@H]4C)n2)CCN(C2COC2)C3)cc1 was tested. Which Potency did it give?
A: 1.32 µM (active)

Q: Which Potency does the source give for CO[C@@H]1[C@@H](O)[C@H](O)[C@@H](n2c3c(Cl)cccc3c3c4c(c5c6cccc(Cl)c6[nH]c5c32)C(=O)NC4=O)O[C@@H]1CO here?
A: 2.96 µM (active)

Q: Which Potency does the source give for COc1ccc(Nc2cc(-c3cnc(N)nc3)nc(N3CCOCC3)n2)cn1 here?
A: 2.96 µM (active)

Q: With Cc1[nH]c(C=C2C(=O)Nc3ccccc32)c(C)c1CCC(=O)O as the molecule, how does the max response read?
A: 3.92% (inactive)

Q: For COc1ccc(S(=O)(=O)Nc2cccnc2Nc2ccc(O)cc2)cc1, which Potency is on record?
A: 332 nM (active) and 820 nM (active)

Q: CC(C(C)N1CC(=O)NC(=O)C1)N1CC(=O)NC(=O)C1 (centres undefined) was tested. Which max response did it give?
A: -3.89% (inactive)

Q: How did the max response turn out when Cc1ccc(-n2[nH]c(C)c(N=Nc3cccc(-c4cccc(C(=O)O)c4)c3O)c2=O)cc1C was run?
A: -13.9% (inactive)

Q: How did the Potency turn out when COc1cccc2c1C(=O)c1c(O)c3c(c(O)c1C2=O)C[C@@](O)(C(=O)CO)C[C@H]3O[C@H]1C[C@H](N)[C@H](O)[C@H](C)O1 was run?
A: 0.526 µM (active)

Q: With CNC(=O)c1ccc(Nc2cc(Nc3ccccc3S(=O)(=O)C(C)C)c3cc[nH]c3n2)nc1 as the molecule, how does the Potency read?
A: 1.32 µM (active)

Q: CCOC(=O)N1CCN([N+]([O-])=NOc2ccc([N+](=O)[O-])cc2[N+](=O)[O-])CC1 was tested. Which outcome did it give?
A: inactive

Q: Which Potency does the source give for C#CCC(Cc1cnc2nc(N)nc(N)c2n1)c1ccc(C(=O)N[C@@H](CCC(=O)O)C(=O)O)cc1 (some centres undefined) here?
A: 0.146 µM (active)

Q: For CCN(CC)Cc1ccc2cc(COC(=O)Nc3ccc(C(=O)NO)cc3)ccc2c1, which Potency is on record?
A: 1.16 µM (active)

Q: For C[C@@H](Cc1cc2c(c(C(N)=O)c1)N(CCCO)CC2)NCCOc1ccccc1OCC(F)(F)F, which max response is on record?
A: -7.67% (inactive)

Q: For CCOC(=O)[C@@H](N)Cc1ccc(-c2cc(O[C@H](c3ccc(Cl)cc3-n3ccc(C)n3)C(F)(F)F)nc(N)n2)cc1, which max response is on record?
A: 6.69% (inactive)

Q: For Cn1cc(C2=C(c3c4n(c5ccccc35)CCC(CN)C4)C(=O)NC2=O)c2ccccc21 (centres undefined), which Potency is on record?
A: 6.62 µM (active)

Q: With CC(C)N1[N]C(=C2C=c3cc(O)ccc3=N2)c2c(N)ncnc21 as the molecule, how does the Potency read?
A: 1.18 µM (active)

Q: With CC(=O)NCC(=O)N1[C@H]2CC[C@H]1c1cc(Nc3ncc(C(F)(F)F)c(NC4CCC4)n3)ccc12 as the molecule, how does the Potency read?
A: 1.66 µM (active)

Q: Which max response does the source give for CC(C)c1cc(C(C)C)c(CC(=O)NS(=O)(=O)Oc2c(C(C)C)cccc2C(C)C)c(C(C)C)c1 here?
A: 0.649% (inactive)

Q: With N=c1ccn2c(n1)O[C@H]1[C@@H](O)[C@@H](CO)O[C@H]12 as the molecule, how does the max response read?
A: -23.9% (inactive)

Q: For CNC(=O)c1cccc(-c2ccc3c(N4CCOC[C@H]4C)nc(N4CCOC[C@H]4C)nc3n2)c1, which Potency is on record?
A: 0.118 µM (active)
